Out of some 130,000 compounds screened, about 350 (0.27%) were called active. This is one part of a sample in which actives are shown more often than they occur. Values without a mark were called inactive. Cut-off read from the data, not from the text of the source: active = z-score below about -2 (passing the limit was not always enough); inactive = the rest.

69 compounds from PubChem BioAssay AID504770 (ICCB-Longwood Screening Facility, Harvard Medical School, 2011) can be followed below.

The nature of this experiment: PubChem AID 504770. Conditions: E. coli YBA685 rctB-dependent plasmid, OD600 growth, 3 h; active compounds read low.
For `CCCOc1ccc(NC(=O)CC2SC(N)=NC2=O)cc1` (centres undefined), the z-score was -1.1. For `O=S1(=O)CC(S(=O)(=O)c2ccccc2)C(S(=O)(=O)c2ccccc2)C1` (centres undefined) the value was 1.15. The same measure for `CC(=O)Oc1cccc2c1C(=O)C=CC2=O`: -6.5 (active). For the compound `COC(=O)N/N=C/c1c[n+]([O-])c2ccccc2[n+]1[O-]`, the z-score is -3.7 (active). The same measure for `CC(N)C(=O)Nc1ccc2c(c1)Cc1ccccc1-2` (centres undefined): -1.1.

With `Cc1ccc(C(C(=O)NCc2ccccc2)N(Cc2ccco2)C(=O)Cn2nnc3ccccc32)cc1` (centres undefined), the z-score is -0.35. The same measure for `CCOC(=O)CN1C=NS(=O)(=O)c2ccccc21`: 0.4; for `CCOc1ncccc1C(=O)Nc1ccc2c(c1)OCCO2`: -0.25; for `CCc1cccc(NC(=O)CC(=O)Nc2ccc3nc4n(c(=O)c3c2)CCCCC4)c1`: 0.6.

As to `Cn1cc(NC(=O)N2CCc3ccccc3C2)c2ccccc21`, the z-score was 0.5.

For the compound `CCn1c(SCC(=O)Nc2ccc3c(c2)OCCCO3)nc2cc(S(N)(=O)=O)ccc21`, the z-score was 2.15. For `CC(C)CNC(=O)c1cc(-c2ccc(Br)cc2)on1` the value was -0.2. The same measure for `COc1ccc2c(CC(=O)OCc3cc(Cl)c4c(c3)OCCCO4)coc2c1`: -0.55; for `O=C(COC(=O)/C=C/c1cn(-c2ccccc2)nc1-c1ccccc1)NC1CC1`: -2.45.

`O=c1c(/C=N\O)coc2ccc(F)cc12`: the z-score was 1.15. For `CN(C)c1ccc(/C=N/S(=O)(=O)c2ccccc2)cc1` the value was -1.15; for `O=C1c2ccc(-c3nc4ccc(Cl)cc4c(=O)o3)cc2C(=O)N1CC1CCCO1` (centres undefined), -0.25. For `Cc1onc(-c2c(Cl)cccc2Cl)c1/C=N/O` the value was -0.4; for `CCOc1ccc(NCc2nc3ccccc3n2C)cc1`, 0.75; for `CCCc1nc2c3ccccc3ncn2n1`, -5.5 (active).

Turning to `COc1ccccc1-c1nnc(C2CCN(S(=O)(=O)c3ccc(C)cc3)CC2)o1`, the z-score was 0.85. The same measure for `Cc1oc2cc(O)ccc2c(=O)c1-c1nc2ccccc2[nH]1`: -0.6.

For `c1ccc(CNCc2ccc3c(c2)OCO3)cc1`, the z-score was -1.25. For `CN1CCCc2cc(-c3ccnc4ccccc34)ccc21` the value was 0.35; for `CC(=O)Oc1ccc(OC(C)=O)c2c1C1C=CC2CC1`, 0.85. The same measure for `Cc1ccc(C(=O)C(C)Sc2nnc3ccccn23)cc1` (centres undefined): -0.05. The same measure for `O=C1CCCC2=C1C(c1ccccn1)Nc1ccc3ncccc3c12` (centres undefined): -0.55; for `O=C(Nc1ccc(Cl)c(Cl)c1)Nc1ccnn1C1CCCCC1`: -1.3; for `CC1(C)CC(=O)c2c(SCCO)sc(C#N)c2C1`: -0.35. As to `Cc1ccccc1C(CC(=O)O)N1Cc2ccccc2C1=O` (centres undefined), the z-score was -0.8. The same measure for `NS(=O)(=O)c1cc(OCC(F)(F)F)ccc1OCC(F)(F)F`: -0.85. For `O=C1NCCCCC1NC(=S)Nc1ccccc1` (centres undefined) the value was -0.25; for `N#CC(c1ccc(F)cc1)N1CCOCC1` (centres undefined), -1.05; for `CCOc1ccc(/C=c2/sc3nnc(-c4ccccc4C)n3c2=O)cc1`, -0.2. The same measure for `O=C(CCc1ccccc1)Nc1nnc(SCC(=O)N2CCCCCC2)s1`: -0.2; for `Cc1nc2c3ccccc3n3c(CCCC(=O)NCc4ccccn4)nnc3n2n1`: 1.15; for `CCCCSc1nnc2c(=O)[nH]c(=O)[nH]c2n1`: -1.6. As to `O=c1c(/C=N/O)coc2ccc(Cl)cc12`, the z-score is -3.05 (active). With `Cc1ccccc1Oc1ccc(S(=O)(=O)N2CC(C)OC(C)C2)cc1` (centres undefined), the z-score is 0.7. In the case of `CCN(CC)S(=O)(=O)c1ccc(C(=O)NCCn2c(C)cc3ccccc32)cc1`, the z-score was 0.65. The same measure for `CCCCn1c2ccccc2c2nc3ccccc3nc21`: 0.05; for `Nc1nc(/C(=C/CC(=O)O)C(=O)N[C@@H]2C(=O)N3C(C(=O)O)=CCS[C@H]23)cs1`: -1.1.

On to `CC1CCCC(C)N1C(=O)COC(=O)c1ccccc1I` (centres undefined), for which the z-score was 1.25. `Cn1nc(SCC(=O)N2c3ccccc3CCc3ccccc32)sc1=S`: the z-score is -0.4. Take `COc1ccc(C2C(C#N)(C#N)C2(C#N)C#N)cc1`: the z-score is 0.05. `CCOC(=O)c1sc(-c2ccccc2)nc1CSc1nccn1C`: the z-score is 1.15.

In the case of `Cc1nn(CCCC(=O)NCCC2=CCCCC2)c(=O)c2nccn12`, the z-score is 0.9. For `O=C(CSC1=NCCS1)Nc1cc(C(F)(F)F)ccc1Cl` the value was -0.55; for `O=c1[nH]nc2ccccn12`, 1; for `CCCOc1ccc(C2C3=C(CCCC3=O)OC3=C2C(=O)CCC3)cc1`, -0.45. The same measure for `Cc1ccc(NC(=O)Cn2cc3c(n2)CCC(C)C3)c(Cl)c1` (centres undefined): -0.6; for `c1ccc(-n2nnnc2Sc2nc(C3CC3)n(-c3ccccc3)n2)cc1`: 0.25. In the case of `COc1ccc(C2CC(=O)C3=C(C2)NC(=O)CC3c2ccc3c(c2)OCO3)cc1` (centres undefined), the z-score is 0.05. For `O=C1NC(=Nc2ccc(O)cc2)S/C1=C\c1ccc(C(=O)O)cc1` the value was -0.6.

As to `O=C1C(=O)N(CCO)C(c2ccccc2)/C1=C(/O)c1ccccc1` (centres undefined), the z-score is -0.3. In the case of `CC(NC(=O)CC1=NS(=O)(=O)c2ccccc2N1)c1ccccc1` (centres undefined), the z-score is 0.8. Take `Cn1[nH]c2nc3[nH]n(C)c(=O)c3c(-c3ccccc3)c2c1=O`: the z-score is 0.65. For `CC(OC(=O)C1CCN(C(=O)c2ccc(Cl)cc2)CC1)C(=O)NC1CC1` (centres undefined) the value was 1.3.

`O=C(Nc1ccc(F)cc1)n1ncc2cc(Cl)ccc21`: the z-score is 1.1. The same measure for `CCNCC(=O)Nc1ccc(NC(C)=O)cc1`: 0.15; for `CCc1cccc(NS(=O)(=O)c2cc(Br)cc3c2N(C(=O)C2CC2)CC3)c1`: -2.9 (active). The same measure for `CN(C)[C@@H]1C(=O)C(C(N)=O)=C(O)[C@@]2(O)C(=O)C3=C(O)c4c(O)ccc(Cl)c4[C@@H](O)[C@H]3C[C@@H]12`: -2.25 (active); for `Cc1nc(N)nc(CSc2ccc(Cl)cc2)n1`: 1.4; for `C/C=C/C(=O)Nc1ccc(N2CCN(c3ccc(C(F)(F)F)cn3)CC2)nc1`: 0.05. On to `Cc1ccccc1C(=O)N(CC#N)CC#N`, for which the z-score is -0.6. Consider `C=CCN(C(=O)C1CCCC1)c1nc2c(s1)CCCC2`, for which the z-score is -1.05. For the compound `O=C(COc1c(-c2ccco2)oc2ccccc2c1=O)NCCc1ccccc1`, the z-score is 0.9. Take `CC(C)N1CCC(=O)N(c2ccccc2Cl)C1=O`: the z-score is 0.25. Regarding `O=C(c1[nH]nc2c1CCc1ccccc1-2)N1CCCC1`, the z-score is -0.15.
